# Reference: PubChem BioAssay
# Active and inactive are the calls of the source.
# Key:
# [1] = A549 cell viability effects, profiling panel, calcein-AM fluorescence, 48 h, basal (AID 1162); conditions: higher = more signal
# [2] = adipocyte viability effects, profiling panel, cell-based, 3T3-L1 adipocytes, calcein-AM fluorescence, 48 h, basal (AID 1163); conditions: 3T3-L1 adipocytes viability, higher = more signal
# [3] = HepG2 cell viability effects, profiling panel, calcein-AM fluorescence, 48 h, basal (AID 1164); conditions: higher = more signal
# [4] = MM1S cell viability effects, profiling panel, calcein-AM fluorescence, 48 h, basal (AID 1165); conditions: higher = more signal;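 also: viability of MM1S multiple myeloma cells under basal unstimulated conditions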
# [5] = basal RPMI8226 viability, no added stimulus, profiling panel, cell-based, calcein-AM fluorescence, 48 h, PK04 Diversity Set (AID 1166); conditions: RPMI8226 myeloma viability, higher = more signal;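 also: cells grown under basal conditions without added stimulus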
# [6] = basal HepG2 mitochondrial membrane potential changes, profiling panel, cell-based, JC-1 fluorescence, 24 h, 100 nL compound (AID 1167); conditions: higher = more signal
# [7] = basal 3T3-L1 adipocyte mitochondrial potential changes, profiling panel, cell-based, JC-1 fluorescence, 3T3-L1 adipocytes, 24 h, 100 nL compound (AID 1168); conditions: JC-1 mitochondrial fluorescence, higher = more signal, called active from +8 up or from −8 down
# [8] = basal RPMI8226 mitochondrial membrane potential changes, profiling panel, cell-based, JC-1 fluorescence, 24 h, 100 nL compound (AID 1169); conditions: RPMI8226 myeloma, JC-1 mitochondrial potential fluorescence, higher = more signal
# [9] = basal MM1S mitochondrial membrane potential changes, profiling panel, cell-based, JC-1 fluorescence, 24 h, 100 nL compound (AID 1170); conditions: higher = more signal
# [10] = A549 lung cancer cell viability effects, profiling panel, resazurin fluorescence, 24 h, PK04 Diversity Set (AID 1171); conditions: higher = more signal, called active from +8 up or from −8 down
# Also: test concentration not given here.
Compound,z-score [1],z-score [2],z-score [3],z-score [4],z-score [5],z-score [6],z-score [7],z-score [8],z-score [9],z-score [10]
CCCC#C[Si](O[C@H](CC)c1cn([C@H](C)c2ccccc2)nn1)(C(C)C)C(C)C,1.18,-0.374,0.9,-1.32,-1.74,0.621,0.698 (inactive),-0.0539,-0.0359,0.61 (inactive)
[N-]=[N+]=Nc1ccccc1C[C@@]1(C(N)=O)N=C(c2ccc(OCCCO)cc2)O[C@@H]1c1ccccc1N=[N+]=[N-],-1.53,1.08,-0.727,-1.68,-4.08,-1.11,-1.35 (inactive),-1.23,-0.169,-0.385 (inactive)
C=CC[C@H](OC(=O)Nc1ccc(SC)cc1)c1ccc(O)c2ccccc12,-2.22,-0.162,-3.05,-2.74,-4.21,-3.26,0.41 (inactive),-1.02,-2.09,-1.24 (inactive)
COC(=O)c1c(CC[C@@H](CO)NC(=O)N2CCC[C@H]2Cn2cc(C3(O)CCCCC3)nn2)oc(C(C)=O)c1C(=O)OC,-0.615,0.209,-0.513,0.205,0.577,0.223,-0.629 (inactive),-0.667,-0.38,-0.168 (inactive)
CC(C)[Si]1(C(C)C)OCc2cc(-c3ccc(-c4ccc(Cl)c(Cl)c4)o3)nc(-c3ccccc3)c21,-0.715,0.369,-0.738,-1.77,-1.8,-1.18,-0.485 (inactive),0.194,0.406,0.793 (inactive)
CS(=O)(=O)CCOC(=O)C1=CC(CCCO)=CC(c2ccc(CN3CCCC3)cc2)N(Cc2sc3ccccc3c2Cl)C=C1C(=O)OCCS(C)(=O)=O (stereo not given),0.389,0.958,0.888,-1.59,0.16,2.41,0.0187 (inactive),-0.544,-0.299,0.328 (inactive)
CC1CC/C=C\[C@H]2OC34C=CCN(c5ccc6ccccc6c5)C(=O)[C@H]3N(CCCO)C(=O)[C@@H]4C2C(=O)O1 (stereo not given in full),-0.391,-0.229,-0.597,-0.144,-0.143,-0.519,-0.856 (inactive),0.17,0.707,-0.525 (inactive)
COc1ccc([C@H]2OC[C@@H]3C[C@H](Cc4ccccc4)C(=O)N32)cc1,-0.799,-0.835,-0.459,0.191,-0.598,-0.703,0.0558 (inactive),0.00274,-0.393,-0.116 (inactive)
CCCNC(=O)[C@@H]1c2ccccc2C(=O)N(Cc2ccc(OC(F)(F)F)cc2)[C@H]1c1ccc(CO)cc1,1.17,0.385,2.08,0.157,0.485,3.22,1.22 (inactive),0.432,0.129,0.285 (inactive)
COC(=O)C/C=C/C[C@]1(O)C(=O)N(C)c2ccccc21,1.59,0.349,1.39,0.672,-0.419,1.25,-0.694 (inactive),-0.838,2.2,0.946 (inactive)
CO[C@H]1O[C@H](CO)[C@@H](OC(=O)CCc2ccccc2)[C@@H]2OC(=O)[C@@H](Cc3ccccc3)C/C=C/C[C@H](Cc3ccccc3)C(=O)O[C@@H]12,1.7,0.271,0.514,-0.753,-0.711,0.358,0.669 (inactive),0.578,-0.946,1.2 (inactive)
COc1ccc([Si](C)(C)[C@@H]2[C@@H](CCO)O[C@]3(C(=O)N(Cc4ccccc4)c4ccc(N5C(=O)c6cccc7cccc5c67)cc43)[C@H]2C)cc1,-0.768,-0.384,-0.916,-0.61,-2.73,-0.555,0.943 (inactive),-0.751,-1.3,-0.149 (inactive)
Cc1cc(C)c(C(O)C2C=CC3C(=O)N(c4ccccc4)C(=O)C3N2Nc2ccccc2F)c(C)c1 (stereo not given),-0.472,-0.89,-0.631,-1.57,0.48,-1.84,-0.709 (inactive),-0.15,1.01,1.61 (inactive)
COc1ccc(C(=O)Nc2ccc(CN3C(=O)[C@]4(O[C@H](CC(=O)N5Cc6ccccc6C[C@H]5CO)[C@@H]([Si](C)(C)c5ccc(OC)cc5)[C@@H]4C)c4ccccc43)cc2)cc1,-0.513,1.56,0.349,-1.6,-0.786,0.705,-0.212 (inactive),-0.7,-0.911,-1.96 (inactive)
